PubChem BioAssay
Calls of active or inactive are those of the source. Rule as the data show it, unless noted: active = response above about 15%; inactive = the rest.

What was measured:
[1] = inhibitors of CD8+ T cell-vesicle binding, pilot screen, LFA-1/ICAM-1 modulator project, MLPCN validation set, flow cytometry (AID 2523;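 active = response below a set limit, under 55% cells CD8-positive and vesicle-bound, and CD8 cells' 90th-percentile brightness under 279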;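 as to vesicle binding response: mean PE anti-B7-1 fluorescence of CD8+ cells relative to row control; 100% = QL9-loaded vesicles with DMSO vehicle in the same plate row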); conditions: 2C mouse CD8+ T cells, at 7 µM, stronger effect = lower value; double positive events: measured here: CD8+/vesicle+ event percentage
[2] = target: Integrin beta-1 (Homo sapiens) + Integrin alpha-4 (Homo sapiens) (UniProt P13612+P05556); experiment: inhibition of HUTS-21 binding to VLA-4, pilot screen, VLA-4 allosteric modulator project, U937 cells, HUTS-21 mAb, flow cytometry, validation set (AID 2674;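 active = inhibition above 50%, about 3 SD of the validation set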;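 also: antibody binding induced by the VLA-4 ligand LDV present at three times its Kd; 0% = LDV ligand with antibody and no compound and 100% = antibody without LDV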); conditions: HUTS-21 LIBS mAb binding, at 6.7 µM, stronger effect = higher value, binding induced by LDV ligand
Sequence of Integrin beta-1 (Homo sapiens) + Integrin alpha-4 (Homo sapiens) (P05556 whole entry, looked up): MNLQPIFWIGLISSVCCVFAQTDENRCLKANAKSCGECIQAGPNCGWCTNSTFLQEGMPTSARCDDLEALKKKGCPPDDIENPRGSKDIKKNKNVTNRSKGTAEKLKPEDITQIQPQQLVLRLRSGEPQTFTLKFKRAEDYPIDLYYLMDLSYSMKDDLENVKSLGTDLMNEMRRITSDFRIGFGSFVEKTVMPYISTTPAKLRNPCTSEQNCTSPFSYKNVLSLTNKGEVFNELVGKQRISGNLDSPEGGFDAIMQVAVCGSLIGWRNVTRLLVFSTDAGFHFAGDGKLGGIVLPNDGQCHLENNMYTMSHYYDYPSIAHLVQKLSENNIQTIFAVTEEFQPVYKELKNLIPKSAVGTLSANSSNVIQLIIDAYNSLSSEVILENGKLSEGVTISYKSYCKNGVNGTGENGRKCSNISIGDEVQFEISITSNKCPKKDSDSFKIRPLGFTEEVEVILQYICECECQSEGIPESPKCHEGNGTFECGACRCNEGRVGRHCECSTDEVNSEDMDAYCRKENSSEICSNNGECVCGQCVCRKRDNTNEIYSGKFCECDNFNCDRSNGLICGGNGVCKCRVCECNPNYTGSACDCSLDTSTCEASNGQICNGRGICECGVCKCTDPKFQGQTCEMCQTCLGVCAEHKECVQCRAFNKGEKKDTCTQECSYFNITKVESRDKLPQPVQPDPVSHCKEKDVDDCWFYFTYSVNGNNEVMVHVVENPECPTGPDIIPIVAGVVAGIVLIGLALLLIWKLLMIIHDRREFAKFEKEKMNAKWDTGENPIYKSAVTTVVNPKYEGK
Sequence of Integrin beta-1 (Homo sapiens) + Integrin alpha-4 (Homo sapiens) (P13612 whole entry, looked up): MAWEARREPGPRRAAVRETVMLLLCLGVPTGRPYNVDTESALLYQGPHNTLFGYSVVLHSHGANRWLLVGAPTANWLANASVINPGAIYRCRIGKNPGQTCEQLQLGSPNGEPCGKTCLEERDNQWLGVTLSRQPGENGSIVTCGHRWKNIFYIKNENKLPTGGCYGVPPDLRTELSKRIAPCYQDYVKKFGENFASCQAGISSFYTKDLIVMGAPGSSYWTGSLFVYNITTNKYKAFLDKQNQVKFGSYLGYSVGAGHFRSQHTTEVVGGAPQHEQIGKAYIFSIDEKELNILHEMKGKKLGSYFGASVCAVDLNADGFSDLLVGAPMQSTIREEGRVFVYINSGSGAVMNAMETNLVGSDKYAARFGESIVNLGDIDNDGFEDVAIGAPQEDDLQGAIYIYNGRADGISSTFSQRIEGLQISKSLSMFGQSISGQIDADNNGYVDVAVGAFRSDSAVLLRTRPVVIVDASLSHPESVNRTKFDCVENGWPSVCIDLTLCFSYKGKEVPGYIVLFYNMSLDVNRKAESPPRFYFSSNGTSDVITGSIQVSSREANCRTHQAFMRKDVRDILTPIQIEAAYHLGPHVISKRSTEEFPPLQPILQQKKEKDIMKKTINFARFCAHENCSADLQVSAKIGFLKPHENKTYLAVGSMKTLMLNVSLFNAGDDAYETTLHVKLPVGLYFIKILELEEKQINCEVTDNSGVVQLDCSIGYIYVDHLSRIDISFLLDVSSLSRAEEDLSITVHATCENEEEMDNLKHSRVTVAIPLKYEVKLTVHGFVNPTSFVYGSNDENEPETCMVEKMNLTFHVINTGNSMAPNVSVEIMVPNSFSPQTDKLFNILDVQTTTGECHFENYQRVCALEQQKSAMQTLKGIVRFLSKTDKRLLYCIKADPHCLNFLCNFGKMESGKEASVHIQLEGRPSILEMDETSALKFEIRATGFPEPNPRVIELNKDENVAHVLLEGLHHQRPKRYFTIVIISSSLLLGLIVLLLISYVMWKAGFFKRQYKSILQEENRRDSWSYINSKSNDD

[3] = superoxide lowering in aged yeast cells, pilot screen, validation compound set (AID 2706;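 active = superoxide response below 65% of plate, a cut near 3 SD across the whole screen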;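 also: yeast exposed to compound for one week at 30 degrees C before staining; 100% = mean of all compound wells on the same plate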); conditions: S. cerevisiae aging, superoxide DHE fluorescence; at 10 µM, stronger effect = lower value
[4] = target: Beta-adrenergic receptor kinase 1 (Homo sapiens) (UniProt P25098); experiment: GRK2 binders displacing RNA aptamer, biochemical, validation, human GRK2, bead flow cytometry (AID 488806;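 active = aptamer binding inhibition above 30%, about 3 SD of noise from non-fluorescent compounds; inactive = inhibition at or below 30%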); conditions: bead-bound GRK2, FAM-aptamer displacement, at 10 µM, stronger effect = higher value
Sequence of Beta-adrenergic receptor kinase 1 (Homo sapiens) (P25098 whole entry, looked up): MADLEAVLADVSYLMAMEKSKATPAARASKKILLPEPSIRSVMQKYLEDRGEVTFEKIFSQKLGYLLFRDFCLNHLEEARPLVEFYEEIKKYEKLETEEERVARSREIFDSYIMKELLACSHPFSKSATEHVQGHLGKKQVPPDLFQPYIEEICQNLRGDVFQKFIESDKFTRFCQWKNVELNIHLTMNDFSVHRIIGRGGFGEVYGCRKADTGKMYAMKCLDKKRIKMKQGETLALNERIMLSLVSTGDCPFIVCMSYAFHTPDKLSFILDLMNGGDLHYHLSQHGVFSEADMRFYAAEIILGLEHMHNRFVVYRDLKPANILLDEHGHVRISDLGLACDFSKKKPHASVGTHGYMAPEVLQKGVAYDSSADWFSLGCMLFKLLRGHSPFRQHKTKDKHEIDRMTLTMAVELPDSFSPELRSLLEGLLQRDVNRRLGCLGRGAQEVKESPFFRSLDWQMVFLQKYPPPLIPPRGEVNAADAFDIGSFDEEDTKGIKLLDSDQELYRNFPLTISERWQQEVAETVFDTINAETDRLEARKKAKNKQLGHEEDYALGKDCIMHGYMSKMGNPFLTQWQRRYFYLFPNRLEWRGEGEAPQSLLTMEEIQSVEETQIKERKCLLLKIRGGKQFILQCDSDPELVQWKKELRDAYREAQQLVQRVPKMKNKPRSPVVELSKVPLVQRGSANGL

[5] = target: Beta-2 adrenergic receptor (Homo sapiens) (UniProt P07550); experiment: beta2AR agonists driving receptor internalization, pilot screen, cell-based, FAP fluorogen, flow cytometry, validation set (AID 504459;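 active = percent response above 42, roughly 3 SD of non-fluorescent test compounds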;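 also: agonist-driven loss of surface beta2AR via internalization measured by FAP dye flow cytometry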); conditions: Am2.2-beta2AR cells, FAP surface receptor flow cytometry; at 10 µM; stronger effect = higher value
Sequence of Beta-2 adrenergic receptor (Homo sapiens) (P07550 whole entry, looked up): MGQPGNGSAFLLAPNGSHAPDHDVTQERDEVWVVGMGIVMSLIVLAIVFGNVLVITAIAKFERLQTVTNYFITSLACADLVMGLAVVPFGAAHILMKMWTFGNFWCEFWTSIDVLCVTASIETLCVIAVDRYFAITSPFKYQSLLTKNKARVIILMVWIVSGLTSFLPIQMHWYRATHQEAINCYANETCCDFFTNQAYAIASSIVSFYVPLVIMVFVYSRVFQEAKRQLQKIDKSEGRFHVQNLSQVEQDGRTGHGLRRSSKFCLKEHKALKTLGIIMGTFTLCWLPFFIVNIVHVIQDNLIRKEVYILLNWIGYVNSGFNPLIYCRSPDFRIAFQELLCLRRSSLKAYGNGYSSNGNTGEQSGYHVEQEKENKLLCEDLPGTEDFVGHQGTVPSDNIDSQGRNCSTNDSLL

[6] = target: AP-2 complex subunit beta (Homo sapiens) (UniProt P63010); experiment: inhibitors of arrestin peptide binding to AP2, pilot screen, biochemical, validation set, GST-AP2 beads, flow cytometry (AID 504541;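 active = inhibition above 54%, about 3 SD of non-fluorescent compounds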;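 also: AP2 carries R879A mutation and is captured from E. coli lysate; bead-bound FITC arrestin peptide fluorescence measuring arrestin peptide binding to AP2; 0% = DMSO wells and 100% = excess unlabeled arrestin peptide control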); conditions: FITC arrestin peptide, at 10 µM, stronger effect = higher value, AP2 beta2 appendage fragment, R879A mutant
Sequence of AP-2 complex subunit beta (Homo sapiens) (P63010 whole entry, looked up, the tested form may be a part, one chain of several): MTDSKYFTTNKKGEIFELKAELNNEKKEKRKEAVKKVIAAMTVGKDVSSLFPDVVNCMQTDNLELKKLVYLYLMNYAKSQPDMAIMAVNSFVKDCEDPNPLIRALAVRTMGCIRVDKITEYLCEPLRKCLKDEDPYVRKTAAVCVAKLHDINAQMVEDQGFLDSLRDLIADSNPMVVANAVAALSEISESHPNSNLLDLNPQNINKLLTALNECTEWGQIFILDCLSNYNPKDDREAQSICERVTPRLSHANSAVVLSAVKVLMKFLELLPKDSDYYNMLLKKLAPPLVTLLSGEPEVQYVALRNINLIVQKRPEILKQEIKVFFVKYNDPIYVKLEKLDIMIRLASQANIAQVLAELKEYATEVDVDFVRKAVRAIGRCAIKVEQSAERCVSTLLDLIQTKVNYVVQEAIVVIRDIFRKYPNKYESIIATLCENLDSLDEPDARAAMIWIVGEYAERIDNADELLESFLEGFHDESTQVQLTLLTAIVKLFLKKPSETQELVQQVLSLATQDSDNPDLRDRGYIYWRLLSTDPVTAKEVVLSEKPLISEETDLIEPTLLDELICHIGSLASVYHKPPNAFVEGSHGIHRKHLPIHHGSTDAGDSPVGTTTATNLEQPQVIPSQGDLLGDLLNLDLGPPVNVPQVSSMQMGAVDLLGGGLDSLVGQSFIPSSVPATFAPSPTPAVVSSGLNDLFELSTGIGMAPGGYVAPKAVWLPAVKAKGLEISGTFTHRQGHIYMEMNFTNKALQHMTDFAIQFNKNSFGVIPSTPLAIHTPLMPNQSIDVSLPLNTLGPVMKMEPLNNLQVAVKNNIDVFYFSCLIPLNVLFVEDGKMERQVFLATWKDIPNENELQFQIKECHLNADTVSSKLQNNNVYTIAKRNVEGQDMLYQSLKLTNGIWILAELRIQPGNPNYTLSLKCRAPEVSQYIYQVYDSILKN

[7] = yeast V-ATPase proton transport modulators, S. cerevisiae, pHLuorin, HTS validation (AID 504600);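 also: plate controls were DMSO for no effect and reference compound for full effect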; conditions: S. cerevisiae pHLuorin cytosolic pH, at 10 µM, stronger effect = higher value
[8] = tested on: anti-desmoglein-3 scFv antibody binding to human DSG3; experiment: inhibitors of anti-DSG3 scFv binding to DSG3, pilot screen, biochemical, validation compound set, bead-based, flow cytometry (AID 588368;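 active = binding below the plate cutoff, the plate median minus 3 SD, with a reading above zero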;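 also: signal is the median channel fluorescence of bead-bound GFP antibody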); conditions: Protein G beads, DSG3-Fc, scFv-GFP binding, at 10 µM, stronger effect = lower value
[9] = inhibitors of fungal efflux pumps CDR1, CDR2, MDR1, pilot screen, validation compound set, multiplex, phenotypic (AID 588506;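 active = efflux inhibition above 0.42, the validation set average plus 4 SD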;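 also: Nile Red retained in cells so higher fluorescence means more efflux inhibition; 0 = negative control wells and 1 = enniatin B 25 µM full block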); conditions: S. cerevisiae pump-expressing triplex, Nile Red efflux flow cytometry; at 10 µM; stronger effect = higher value; the pumps come from Candida albicans
[10] = target: ATP-binding cassette sub-family B member 6 (Homo sapiens) (UniProt Q9NP58); experiment: ABCB6 transporter inhibitors, pilot screen, K562-ABCB6 cells, flow cytometry, validation set (AID 588550;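 active = inhibition above the screen-wide mean plus 3 SD, about 51%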;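 also: 0% = DMSO wells and 100% = benzethonium chloride 70 µM positive control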); conditions: K562-ABCB6 porphyrin accumulation, 1 h, at 10 µM, stronger effect = higher value
Sequence of ATP-binding cassette sub-family B member 6 (Homo sapiens) (Q9NP58 whole entry, looked up): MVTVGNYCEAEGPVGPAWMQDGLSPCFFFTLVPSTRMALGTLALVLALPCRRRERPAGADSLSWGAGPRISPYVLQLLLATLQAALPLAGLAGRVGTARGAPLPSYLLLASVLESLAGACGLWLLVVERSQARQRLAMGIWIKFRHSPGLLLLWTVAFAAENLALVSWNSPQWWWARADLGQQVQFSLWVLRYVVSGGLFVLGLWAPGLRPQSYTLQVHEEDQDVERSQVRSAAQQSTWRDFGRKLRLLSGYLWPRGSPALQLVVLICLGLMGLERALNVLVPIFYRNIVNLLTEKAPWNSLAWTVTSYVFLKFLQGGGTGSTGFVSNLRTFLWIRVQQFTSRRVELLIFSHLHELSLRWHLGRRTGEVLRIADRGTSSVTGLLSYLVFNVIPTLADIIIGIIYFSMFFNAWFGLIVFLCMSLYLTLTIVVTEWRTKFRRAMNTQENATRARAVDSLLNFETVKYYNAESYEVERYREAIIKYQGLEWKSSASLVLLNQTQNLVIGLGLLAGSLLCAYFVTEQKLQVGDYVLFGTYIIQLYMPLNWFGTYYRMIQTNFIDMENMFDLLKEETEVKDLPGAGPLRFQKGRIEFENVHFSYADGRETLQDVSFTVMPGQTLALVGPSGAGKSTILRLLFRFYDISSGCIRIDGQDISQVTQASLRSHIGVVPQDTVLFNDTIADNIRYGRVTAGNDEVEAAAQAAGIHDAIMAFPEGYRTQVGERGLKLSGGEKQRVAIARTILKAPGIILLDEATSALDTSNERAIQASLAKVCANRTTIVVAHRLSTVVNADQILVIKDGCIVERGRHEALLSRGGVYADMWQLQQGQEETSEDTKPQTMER

[11] = promoters of myeloid differentiation in arrested cells, primary screen, cell-based, GFP/MAC1 double positive, flow cytometry, validation set (AID 588685;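 active = differentiation response of at least 50%, scaled between solvent and reference control, from cells with both markers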;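 also: compound exposure lasts four days before antibody staining and flow analysis; 0% = DMSO wells and 100% = 5 µM fulvestrant positive control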); conditions: ER-HoxA9 marrow cells, stronger effect = higher value, normalized: vehicle 0, fulvestrant 100

Structure (SMILES) | double positive events [1] [%] | vesicle binding response [1] | inhibition [2] | superoxide response (% of plate) [3] | aptamer binding inhibition [4] | response [5] | inhibition [6] | response [7] | binding (% of control) [8] | efflux inhibition (fraction of control) [9] | inhibition [10] | differentiation response [11]
C=C(CC)C(=O)c1ccc(OCC(=O)O)c(Cl)c1Cl | 52.1 | 105% (inactive) | -4.21% (inactive) | 98.5% (inactive) | 2% (inactive) | 14.6% (inactive) | -9.01% (inactive) | 1.56% (inactive) | 108% (inactive) | -0.38 (inactive) | -92% (inactive) | 1.64% (inactive)
CCOC(=O)/C=C1\NC(C)(C)Cc2cc(OC)c(OC)cc21 | 59.2 | 271% (inactive) | 5.03% (inactive) | 102% (inactive) | 4% (inactive) | 9.33% (inactive) | -4.08% (inactive) | -1.95% (inactive) | 101% (inactive) | 0.08 (inactive) | 7% (inactive) | 31.2% (inactive)
Cc1ccc(C(=O)NC(=S)NCCCN2CCOCC2)cc1 | 66.2 | 172% (inactive) | 5.49% (inactive) | 96% (inactive) | 4% (inactive) | 1.89% (inactive) | 4.05% (inactive) | 5.81% (inactive) | 103% (inactive) | -0.38 (inactive) | 13% (inactive) | -0.82% (inactive)
OC(COCc1ccccc1)CN1CCN(Cc2ccc3c(c2)OCO3)CC1 (centres undefined) | 59.4 | 189% (inactive) | 7.76% (inactive) | 110% (inactive) | 2% (inactive) | 4.46% (inactive) | -4.35% (inactive) | 4.61% (inactive) | 97.8% (inactive) | -0.21 (inactive) | 4% (inactive) | 8.8% (inactive)
CC(C)(C)C(=O)NC(=S)Nc1sc2c(c1C(N)=O)CCC2 | 60.2 | 119% (inactive) | -4.52% (inactive) | 109% (inactive) | 2% (inactive) | 7.03% (inactive) | 2.56% (inactive) | -1.19% (inactive) | 96.6% (inactive) | -0.24 (inactive) | 4% (inactive) | -29.6% (inactive)
O=C(Oc1cccccc1=O)c1ccccc1 | 63.4 | 281% (inactive) | 21% (inactive) | 105% (inactive) | 6% (inactive) | -20.4% (inactive) | 1.79% (inactive) | -32.2% (inactive) | 102% (inactive) | 0 (inactive) | 2% (inactive) | 5.85% (inactive)
Cc1oc(/C=N/NC(=O)CC2(C)OCCO2)cc1Br | 60.6 | 93.4% (inactive) | 4.27% (inactive) | 107% (inactive) | -3% (inactive) | 4.99% (inactive) | 0.64% (inactive) | 68.3% (active) | 104% (inactive) | -0.245 (inactive) | 18% (inactive) | -0.18% (inactive)
COc1ccc(Cl)cc1C(=O)NCCc1ccc(S(=O)(=O)NC(=O)NC2CCCCC2)cc1 | 60.4 | 155% (inactive) | -10.5% (inactive) | 114% (inactive) | 4% (inactive) | -18.8% (inactive) | 3.88% (inactive) | -2.06% (inactive) | 101% (inactive) | -0.28 (inactive) | 8% (inactive) | -10.4% (inactive)
NC(N)=NC(=O)c1nc(Cl)c(N)nc1N | 62.4 | 206% (inactive) | 7.4% (inactive) | 87% (inactive) | 0% (inactive) | -22.4% (inactive) | -4.43% (inactive) | -1.82% (inactive) | 104% (inactive) | -0.04 (inactive) | -2% (inactive) | -3.02% (inactive)
Cc1cc(C(=O)NC(CC(C)C)C(=O)O)cc(C)c1[N+](=O)[O-] (centres undefined) | 61.7 | 204% (inactive) | -2.43% (inactive) | 96.9% (inactive) | 4% (inactive) | 1% (inactive) | 1.45% (inactive) | -4.26% (inactive) | 99% (inactive) | -0.12 (inactive) | 17% (inactive) | -10.4% (inactive)
O=c1oc2c(CN3CCN(CCO)CC3)c(O)ccc2cc1-c1ccccn1 | 62.7 | 150% (inactive) | -14.9% (inactive) | 88.3% (inactive) | -1% (inactive) | 59.8% (active) | -9.17% (inactive) | 5.97% (inactive) | 109% (inactive) | -0.06 (inactive) | 15% (inactive) | 10.6% (inactive)
CCc1ccc(/C=C2\SC(=S)N(CCC(=O)N3CCN(C)CC3)C2=O)cc1 | 56.3 | 275% (inactive) | -16.8% (inactive) | 90.8% (inactive) | -1% (inactive) | 39.6% (inactive) | -7.8% (inactive) | -6.7% (inactive) | 101% (inactive) | 0.3 (inactive) | 2% (inactive) | 10.4% (inactive)
CC(=O)C1=C(NC(=O)c2ccc(C(F)(F)F)cc2)C[C@@H]2[C@H]1C2(C)C | 60 | 129% (inactive) | -3.77% (inactive) | 99% (inactive) | 3% (inactive) | 0.35% (inactive) | 6.52% (inactive) | -6.14% (inactive) | 101% (inactive) | 0.28 (inactive) | -1% (inactive) | -17.7% (inactive)
O=P(c1ccccc1)(c1ccccc1)c1nc(-c2ccc(Cl)cc2)oc1N1CCOCC1 | 57.7 | 148% (inactive) | 4.27% (inactive) | 135% (inactive) | 2% (inactive) | -13.6% (inactive) | 7.65% (inactive) | 3.02% (inactive) | 105% (inactive) | 0.435 (active) | -3% (inactive) | -3.11% (inactive)
C#CCN(C)CCCOc1ccc(Cl)cc1Cl | 56.3 | 64.3% (inactive) | -7.12% (inactive) | 96.4% (inactive) | 0% (inactive) | -6.11% (inactive) | -2.33% (inactive) | 1.85% (inactive) | 96.3% (inactive) | 0.3 (inactive) | 12% (inactive) | -1.64% (inactive)
CC(=O)c1cn(C)c(=O)[nH]c1=O | 60.8 | 243% (inactive) | -7.25% (inactive) | 103% (inactive) | 3% (inactive) | 72.3% (active) | -5.48% (inactive) | 0.64% (inactive) | 107% (inactive) | -0.24 (inactive) | 2% (inactive) | -8.8% (inactive)
CC(C)(C)c1ccc(C(O)CCCN2CCC(C(O)(c3ccccc3)c3ccccc3)CC2)cc1 (centres undefined) | 64.6 | 199% (inactive) | 38.9% (inactive) | 54.7% (active) | -1% (inactive) | 74.7% (active) | 2.19% (inactive) | 16.5% (active) | 112% (inactive) | 0.59 (active) | 10% (inactive) | 0.92% (inactive)
